TbREL1 primary = TbREL1 RNA ligase inhibitors, primary screen, biochemical, FRET fluorescence; RNA-editing ligase 1, mitochondrial (Trypanosoma brucei brucei), P86926; TbREL1 RNA ligation; inhibition, % at 9.66 µM; 89,000 compounds, 0.49% hits; AID 1117264, 2014;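 active means inhibition above the mean inhibition across all screened compounds plus 3 SD, cut at about 11% in these data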;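 further: 0% = plate median of test wells and 100% = NSC42067 control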
Target sequence (P86926 whole entry, looked up): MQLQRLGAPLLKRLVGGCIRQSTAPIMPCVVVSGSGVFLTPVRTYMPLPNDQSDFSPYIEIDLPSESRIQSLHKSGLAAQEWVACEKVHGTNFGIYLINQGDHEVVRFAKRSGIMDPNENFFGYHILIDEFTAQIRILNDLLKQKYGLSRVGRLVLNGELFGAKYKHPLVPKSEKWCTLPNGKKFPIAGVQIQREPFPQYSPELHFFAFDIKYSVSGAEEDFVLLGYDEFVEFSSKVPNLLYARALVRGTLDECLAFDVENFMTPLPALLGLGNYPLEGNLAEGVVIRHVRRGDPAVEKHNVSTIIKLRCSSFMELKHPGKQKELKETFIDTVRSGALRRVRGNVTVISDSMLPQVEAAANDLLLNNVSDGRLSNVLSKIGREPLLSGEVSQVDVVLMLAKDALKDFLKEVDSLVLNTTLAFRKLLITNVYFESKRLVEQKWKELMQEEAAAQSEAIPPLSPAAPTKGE
TbREL1 conf = TbREL1 RNA ligase inhibitors, confirmation, biochemical, FRET fluorescence, triplicate; shares compounds with TbREL1 primary; TbREL1 RNA ligation; inhibition, % at 9.66 µM; 390 compounds, 37% hits; AID 1117282, 2014;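 active means mean inhibition across replicates above a set limit taken from the earlier primary screen, cut at about 11% in these data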;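 further: 0% = REL1 with substrate and DMSO and 100% = REL1 plus control inhibitor NSC42067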
The depositor's hits bear a star; ! = a repeat was not active. Only a selection was taken, and hits are over-represented in it overall.

SMILES	TbREL1 primary	others
COc1ccc(-c2cc(C(=O)N3CCCC3)no2)cc1	4
Cc1ccc(C(OCC(O)CN2CCCCC2)c2ccccc2)cc1 (centres undefined)	13*	TbREL1 conf=6
O=c1c(-c2cccc([N+](=O)[O-])c2)[n+]([O-])c2ccccc2n1O	12*	TbREL1 conf=4
Clc1nssc1=Nc1ccc(Br)cc1	-1
Cc1cc(-c2n[nH]c(=S)n2N=Cc2cc(Br)ccc2F)n[nH]1	-5
COC(=O)[C@]12C[C@H](CC(=O)N3CCN(C(=O)C4CC4)CC3)C(=O)N(Cc3ccc(Cl)cc3Cl)C1=C[C@H](C(C)(C)C)O[C@@H]2C	4
C[c-]1[c-](C)[c-](C)[c-](C)[c-]1C.[Fe].c1cc2nccc(N3CCCC3)[c-]2c1 (centres undefined)	14*	TbREL1 conf=16*!
CC1(C)C=C2C(N(CC3CC3)C(=N)N2C(=O)OCc2ccccc2)n2c(=O)n(-c3ccccc3)c(=O)n21 (centres undefined)	5
COc1ccc(C(=O)Oc2ccc(C)cc2)cc1S(=O)(=O)N1CCOCC1	-1
O=C1c2cc([N+](=O)[O-])ccc2-c2ncccc21	1
COc1ccc(-n2c(SCC(=O)Nc3cc(C)c(NC(=O)c4ccccc4)cc3OC)nnc2-c2ccco2)cc1	-2
CC1=NN(c2ccccc2)C(=O)/C1=C/N(C)C	12*	TbREL1 conf=6
COc1ccc(CN(C)CC(O)COC(c2ccc(OC)cc2)c2ccc(OC)cc2)cc1 (centres undefined)	13*	TbREL1 conf=8
Cc1nc(N/N=C/c2cccc(F)c2)cc(N2CCOCC2)n1	3
O=C(CCS(=O)(=O)c1ccccc1)Nc1ccc(F)cc1F	-1
Cc1cc(C)n(CCC(=O)N/N=C/c2ccc(O)cc2O)n1	12*	TbREL1 conf=5
C(=C\c1ccccc1)/CSc1nnc(COc2ccccc2)n1Cc1ccco1	1
Cc1ccc(C(=O)CCC(=O)Nc2ncccc2O)cc1	-2
CCN(C(=O)COC(=O)c1cc([N+](=O)[O-])ccc1N1CCCCC1)C1CCS(=O)(=O)C1 (centres undefined)	11*	TbREL1 conf=2
COc1ccc(-n2c(-c3ccccc3)nnc2-c2ccc(Cl)cc2)cc1	-4
Cc1ccc(C)c(OCCCNCc2ccccc2)c1	10
COc1ccc(Cn2cc(COC(=O)NCC(C)C)nn2)cc1	0
CCCOc1ccc(F)cc1-c1cc(C(=O)Nc2ccc(C)c(NS(C)(=O)=O)c2)[nH]n1	-1
CCN(C(=O)COC(=O)c1cc(OC)c(OC)cc1[N+](=O)[O-])C1CCS(=O)(=O)C1 (centres undefined)	0
C#CCNC(=O)C[C@@H]1C(=O)N(CCc2ccc(Cl)cc2)C2=CCCCC[C@]21C(=O)OC	-3
SMILES	TbREL1 primary	others
O=C1c2ccccc2-c2nccnc21	-1
CC(C)(C)c1ccc(C(=O)Nc2cc(Cl)c(F)cc2C(=O)O)cc1	13*	TbREL1 conf=2
O=C(O)c1cc(N2C(=O)C=CC2=O)cc(N2C(=O)C=CC2=O)c1	85*	TbREL1 conf=30*
O=C(Nc1ccc(F)c(Cl)c1)c1ccccc1	0
O=C(NC1CCCc2c1cnn2-c1ccc(F)cc1F)c1ccccc1 (centres undefined)	2
NS(=O)(=O)c1ccc(NC(=O)/C=C/c2ccco2)cc1	2
Cc1ccc(S(=O)(=O)N2c3ccccc3C[C@H]2CCC(=O)c2ccccc2)cc1	1
CCOC(=O)c1ccc(NC(=O)CSc2nnc(SCc3cccc4ccccc34)s2)cc1	1
COC(=O)C1=C(C)N(Cc2ccc(Cl)cc2)C(=S)NC1c1ccc(OC)cc1 (centres undefined)	-3
C[C@H]1[C@H](N(Cc2ccccc2)Cc2ccccc2)CC[C@@]23CCCN2C(=O)CCC[C@@H]13	-2
CCCOc1ccc(F)cc1-c1cc(C(=O)NC(C)C)[nH]n1	3
C=CC(=O)NC1CCCCN(CC)C1=O (centres undefined)	3
Cc1cccc(NC(=O)CNC(=O)[C@H](CCc2ccccc2)NC(=O)[C@H]2O[C@@H](n3cnc4c(N)ncnc43)[C@H](O)[C@@H]2O)c1C	4
COc1ccc(OC)c(-c2cc(C(=O)N3CCOCC3)no2)c1	100*	TbREL1 conf=1
COc1ccc(C=NNC(=O)c2cc(-c3ccc(C)c(C)c3)n[nH]2)cc1OCc1ccccc1	3
COc1cccc(NC(=O)CSc2cccc[n+]2[O-])c1	2
Cc1ccccc1NC(=O)c1ccccn1	1
COC(=O)C1CN(C(=O)OC(C)(C)C)C2=C1C(=O)CC(C)(C(=O)OC(C)(C)C)C2 (centres undefined)	-2
CC(C)c1nnc(NC(=O)CCC(=O)NCc2ccc3c(c2)OCO3)s1	18*	TbREL1 conf=4
CCOC(=O)[C@@]12CCCC=C1N(CCc1ccc(Cl)cc1)C(=O)[C@H]2CC(=O)N1CCN(C(=O)c2ccco2)CC1	0
CCOC(=O)[C@@]12CCC3=C1N(CCC3)C(=O)[C@H](CC(=O)N1CCC(c3ccccc3)CC1)C2	1
CCOc1ccc(-n2c(SCC(=O)Nc3ccccc3-c3ccccc3)nnc2-c2cccs2)cc1	0
CC(=O)Nc1ccc(S(=O)(=O)N2CCN(c3ccc(C(C)=O)cc3)CC2)cc1	5
CS(=O)(=O)N1c2ccccc2C[C@H]1Cc1cc2ccccc2o1	12*	TbREL1 conf=-1
CCCCCC(=O)NC1CCCCN(Cc2ccc(C)cc2)C1=O (centres undefined)	-5
SMILES	TbREL1 primary	others
Cc1ccccc1CN1CCCCC(NC(=O)C(C)(C)C)C1=O (centres undefined)	-1
CCOc1cc(C(=O)Nc2ccc(S(=O)(=O)Nc3cc(C)on3)cc2)cc(OCC)c1OCC	61*	TbREL1 conf=2
CCC(C)c1ccc(NC(=O)CSc2nnc(-c3cccc(C)c3)n2C)cc1 (centres undefined)	3
COC(=O)C1=C(C)N(Cc2ccc(F)cc2)C(=S)NC1c1cccc(OC)c1 (centres undefined)	-6
CCn1c2ccccc2c2cc(NC(=O)COC(=O)c3cc(F)cc(F)c3)ccc21	1
COc1cc2nc(N(CCCN(C)C)C(=O)c3ccc(S(=O)(=O)N4CCc5ccccc5C4)cc3)sc2cc1OC	-2
CC(=O)c1cc(-c2ccc(Cl)c(Cl)c2)c(=O)n2c1CCC2	4
Cc1cc(OCCOCCNCc2ccccc2)ccc1C(C)C	19*	TbREL1 conf=9
Nc1cccc(Nc2ccccc2)c1	-2
COC(=O)[C@]12C[C@H](CC(=O)N3CCCC3)C(=O)N(Cc3cccc4ccccc34)C1=C[C@H](COCc1ccccc1)O[C@@H]2C	-1
O=C(Cc1c[nH]c2ccccc12)Nc1ccc(Nc2cccnc2)c(-c2ccc(OC(F)(F)F)cc2)c1	-1
O=C(c1sc2cc([N+](=O)[O-])ccc2c1Cl)N1CCCCC1	0
O=C(Nc1ccccn1)c1cc2cc([N+](=O)[O-])ccc2s1	1

Source: PubChem BioAssay (The Scripps Research Institute Molecular Screening Center)
